# PubChem BioAssay (NCI)
# About 83,000 compounds went through this panel and 20% of them were active in at least one assay; those are over-represented in the sample as a whole.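 Each cell line was grown in a 96-well plate and treated with one concentration of compound for 48 hours. Values below 10 were considered active.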 Values without a mark were called inactive. Calls of active or inactive are those of the source.
# Test system: SK-MEL-2 melanoma
# Test: NCI-60 one-dose screen, 48 h (100 = growth as untreated, 0 = no growth, -100 = all killed)
# Conditions: 10 µM unless noted
row,SMILES,growth
1,OC(c1ccccc1)(c1ccccc1)c1ccccc1-c1ccccc1,103%
2,Clc1ccc(-c2nc(-c3c[nH]c4ncccc34)cs2)cc1,72% [100 µM]
3,CC(=O)c1cc(-c2ccccc2N)n(-c2ccc3c(c2)OCO3)c1C,51.6%
4,CC1O[C@@H]2C[C@@](O)([C@H]1O)n1c3ccccc3c3c4c(c5c6ccccc6n2c5c31)C(=O)NC4=O (stereo not given in full),75.4%
5,COC(=O)/C(CCC=C(C)C)=C1\[C@@H](OC(C)=O)C[C@@]2(C)[C@H]1CC(=O)[C@H]1[C@@]3(C)CCC(N4CCCC4)[C@@H](C)[C@@H]3CC[C@@]12C (stereo not given in full),105%
6,CN(C)c1ccc(/C=C2/C=C(c3ccccc3)OC2=O)cc1,84.6%
7,COc1cc(-c2nc3occn3c2-c2ccnc(NCCCNS(=O)(=O)c3ccccc3)n2)ccc1F,34.2%
8,O=C(Nc1ccccc1)c1sc(-c2ccccc2)cc1O,105%
9,CCOC(=O)c1c2c(n3c1NCC3)-c1ccccc1C2=O,79.3%
10,C/C(=N\Nc1nc(C)cs1)c1cc2ccccc2o1,104%
11,CCOC(=O)C1=C(c2ccccc2)N=c2s/c(=C/c3ccc(Br)cc3)c(=O)n2C1c1ccc(O)cc1 (stereo not given),95.9%
12,COc1ccc(C2CC(c3ccc(Nc4nc(Nc5ccc(F)cc5)nc(Nc5ccc(F)cc5)n4)cc3)=NN2C(C)=O)cc1 (stereo not given),72%
13,c1ccc2cc(Cn3c[n+](Cc4ccc5ccccc5c4)c4ccccc43)ccc2c1,-61.7% (active)
14,CN1CCN(c2ccc3c(c2)nc(NNC(=O)c2cnccn2)c2cccn23)CC1,64.8%
15,Cc1cc(C)c(-c2c(O)c(Br)c(-c3c(C)cc(C)c(Br)c3C)c(O)c2Br)c(C)c1Br,-22.3% (active)
16,CCCCCCCCCCCCCCCCCCOc1ccccc1CC(=O)NCC[N+]1(C)CCOCC1,74.6%
17,O=C(/C=C/c1cccc(Cl)c1)c1cccc(OCCCCOc2cccc(C(=O)/C=C/c3cccc(Cl)c3)c2)c1,103%
18,Cc1ccc(-c2nc(C#N)c(S(=O)(=O)NCCO)o2)cc1,64.9%
19,NC(=O)c1ccc(NC(=O)c2oc3ccccc3c2-c2cnn(-c3ccccc3)c2)cc1,61.5% [50 µM]
20,O=C(CBr)CN1C(=O)c2ccccc2C1=O,108%

row,SMILES,growth
1,CCN(CC)c1ccc(/C=C\c2cc(C)c3cc(C)ccc3n2)cc1,14.4%
2,C=CCN=C(N)SCCCCCCSC(N)=NCC=C,80.5%
3,Clc1nn2c(Cn3cnc4c(NCc5ccccc5)ncnc43)nnc2c2ccccc12,-5.44% (active)
4,CCOC(=O)c1ccc2c(c1)c1c(C)c3ccncc3c(C)c1n2C,-38.2% (active)
5,CCCCCCCCn1ccc2cc(NC(=O)Cn3cc(CN4CCCCCC4)nn3)ccc21,-66.6% (active)
6,N#CC(C#N)N=Nc1ccc(Cl)cc1Cl,99.9%
7,Brc1ccc(-c2cnc3nonc3n2)cc1,88.9%
8,COc1cccc(C(=O)OCC(O)C(=O)NC23CC4CC(CC(C4)C2)C3)c1 (stereo not given),101%
9,O=C(Nc1cccc(NC(=O)C2CCCCC2)c1)c1ccccn1,100%
10,Cc1cc(C)cc(Nc2ccc([N+](=O)[O-])c(NCCN3CCOCC3)n2)c1,43.4%
11,O=C(Nc1cccnc1Nc1ccc(Cl)cc1)c1cn(Cc2ccc(F)cc2)nn1,102%
12,Cn1c(=O)c2c(c3ccccc31)OC(N)=C(C#N)C21C(=O)c2ccccc2C1=O,107%
13,COc1cccc(/C=C2\COc3ccc(O)cc3C2=O)c1,104%
14,CCc1cccc(Sc2cc(C(=O)N3Cc4ccc(OCCN(C)C)cc4C3)ccc2O)c1,88.2%
15,C=C(CN1CC=CCC1)[C@@H]1CC[C@]2(CO)CC[C@]3(C)[C@H](CC[C@@H]4[C@@]5(C)CC[C@H](O)C(C)(C)[C@@H]5CC[C@]43C)[C@@H]12,110%
16,COc1ccc(/C(C)=C(\c2ccc(Cl)cc2)c2ccc(OCCN3CCCC3)cc2)cc1,40.6%
17,CC/C(Cc1ccccc1)=C(\c1ccc(OCCN2CCCCCC2)cc1)c1ccc(OC(=O)NCc2ccccc2)cc1,98.9%
18,N=c1sc(Cc2cc(Cl)ccc2Cl)cn1CC(=O)c1ccccc1,61.6%
19,Cc1cc(C(=O)Nc2cc(Nc3ncccc3-c3ncnc4nc[nH]c34)ccc2F)cc(C(F)(F)F)c1,6.72% (active)
20,C[C@@H]1O[C@@H](O[C@@H]2C[C@H](c3ccc4c(c3O)C(=O)C3=C(C4=O)[C@@]4(O)C(=O)C[C@](C)(O)C[C@@]4(O)C=C3)O[C@H](C)[C@H]2O)C[C@H](O)[C@@H]1O,103%

# Test system: EKVX NSCLC
# Test: as above
# Conditions: 10 µM unless noted
row,SMILES,growth
1,OC(c1ccccc1)(c1ccccc1)c1ccccc1-c1ccccc1,115%
2,Clc1ccc(-c2nc(-c3c[nH]c4ncccc34)cs2)cc1,34.7% [100 µM]
3,CC(=O)c1cc(-c2ccccc2N)n(-c2ccc3c(c2)OCO3)c1C,50.9%
4,CC1O[C@@H]2C[C@@](O)([C@H]1O)n1c3ccccc3c3c4c(c5c6ccccc6n2c5c31)C(=O)NC4=O (stereo not given in full),68.7%
5,COC(=O)/C(CCC=C(C)C)=C1\[C@@H](OC(C)=O)C[C@@]2(C)[C@H]1CC(=O)[C@H]1[C@@]3(C)CCC(N4CCCC4)[C@@H](C)[C@@H]3CC[C@@]12C (stereo not given in full),91.9%
6,CN(C)c1ccc(/C=C2/C=C(c3ccccc3)OC2=O)cc1,109%
7,COc1cc(-c2nc3occn3c2-c2ccnc(NCCCNS(=O)(=O)c3ccccc3)n2)ccc1F,44.7%
8,O=C(Nc1ccccc1)c1sc(-c2ccccc2)cc1O,86.7%
9,CCOC(=O)c1c2c(n3c1NCC3)-c1ccccc1C2=O,95.8%
10,C/C(=N\Nc1nc(C)cs1)c1cc2ccccc2o1,56.3%
11,CCOC(=O)C1=C(c2ccccc2)N=c2s/c(=C/c3ccc(Br)cc3)c(=O)n2C1c1ccc(O)cc1 (stereo not given),76.8%
12,COc1ccc(C2CC(c3ccc(Nc4nc(Nc5ccc(F)cc5)nc(Nc5ccc(F)cc5)n4)cc3)=NN2C(C)=O)cc1 (stereo not given),94.8%
13,c1ccc2cc(Cn3c[n+](Cc4ccc5ccccc5c4)c4ccccc43)ccc2c1,13.9%
14,CN1CCN(c2ccc3c(c2)nc(NNC(=O)c2cnccn2)c2cccn23)CC1,30.1%
15,Cc1cc(C)c(-c2c(O)c(Br)c(-c3c(C)cc(C)c(Br)c3C)c(O)c2Br)c(C)c1Br,19.2%
16,CCCCCCCCCCCCCCCCCCOc1ccccc1CC(=O)NCC[N+]1(C)CCOCC1,91.3%
17,O=C(/C=C/c1cccc(Cl)c1)c1cccc(OCCCCOc2cccc(C(=O)/C=C/c3cccc(Cl)c3)c2)c1,106%
18,Cc1ccc(-c2nc(C#N)c(S(=O)(=O)NCCO)o2)cc1,104%
19,NC(=O)c1ccc(NC(=O)c2oc3ccccc3c2-c2cnn(-c3ccccc3)c2)cc1,7.54% [50 µM] (active)
20,O=C(CBr)CN1C(=O)c2ccccc2C1=O,107%

row,SMILES,growth
1,CCN(CC)c1ccc(/C=C\c2cc(C)c3cc(C)ccc3n2)cc1,61.6%
2,C=CCN=C(N)SCCCCCCSC(N)=NCC=C,98.4%
3,Clc1nn2c(Cn3cnc4c(NCc5ccccc5)ncnc43)nnc2c2ccccc12,52%
4,CCOC(=O)c1ccc2c(c1)c1c(C)c3ccncc3c(C)c1n2C,10.3%
5,CCCCCCCCn1ccc2cc(NC(=O)Cn3cc(CN4CCCCCC4)nn3)ccc21,74.1%
6,N#CC(C#N)N=Nc1ccc(Cl)cc1Cl,99.3%
7,Brc1ccc(-c2cnc3nonc3n2)cc1,72.1%
8,COc1cccc(C(=O)OCC(O)C(=O)NC23CC4CC(CC(C4)C2)C3)c1 (stereo not given),97.4%
9,O=C(Nc1cccc(NC(=O)C2CCCCC2)c1)c1ccccn1,92%
10,Cc1cc(C)cc(Nc2ccc([N+](=O)[O-])c(NCCN3CCOCC3)n2)c1,66%
11,O=C(Nc1cccnc1Nc1ccc(Cl)cc1)c1cn(Cc2ccc(F)cc2)nn1,92.6%
12,Cn1c(=O)c2c(c3ccccc31)OC(N)=C(C#N)C21C(=O)c2ccccc2C1=O,86%
13,COc1cccc(/C=C2\COc3ccc(O)cc3C2=O)c1,98.4%
14,CCc1cccc(Sc2cc(C(=O)N3Cc4ccc(OCCN(C)C)cc4C3)ccc2O)c1,39.2%
15,C=C(CN1CC=CCC1)[C@@H]1CC[C@]2(CO)CC[C@]3(C)[C@H](CC[C@@H]4[C@@]5(C)CC[C@H](O)C(C)(C)[C@@H]5CC[C@]43C)[C@@H]12,104%
16,COc1ccc(/C(C)=C(\c2ccc(Cl)cc2)c2ccc(OCCN3CCCC3)cc2)cc1,61.2%
17,CC/C(Cc1ccccc1)=C(\c1ccc(OCCN2CCCCCC2)cc1)c1ccc(OC(=O)NCc2ccccc2)cc1,69.5%
18,N=c1sc(Cc2cc(Cl)ccc2Cl)cn1CC(=O)c1ccccc1,54.4%
19,Cc1cc(C(=O)Nc2cc(Nc3ncccc3-c3ncnc4nc[nH]c34)ccc2F)cc(C(F)(F)F)c1,67.1%
20,C[C@@H]1O[C@@H](O[C@@H]2C[C@H](c3ccc4c(c3O)C(=O)C3=C(C4=O)[C@@]4(O)C(=O)C[C@](C)(O)C[C@@]4(O)C=C3)O[C@H](C)[C@H]2O)C[C@H](O)[C@@H]1O,102%
